Assay results reported in PubChem BioAssay (NCI).
The panel holds about 83,000 compounds, 20% with a hit somewhere; the sample as a whole holds those more often.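 Method: cells in 96-well plates; compound added at one concentration; 48 h incubation; percent growth measured; values under 10 scored active.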 A number with no mark means an inactive call. The source made the active and inactive calls.

Assays:
Test in all cases: NCI-60 one-dose screen, 48 h (100 = growth as untreated, 0 = no growth, -100 = all killed)
Conditions in all cases: 10 µM unless noted
[1] = test system: DU-145 prostate
[2] = test system: K-562 leukemia
[3] = test system: MALME-3M melanoma
[4] = test system: MDA-MB-231 breast
[5] = test system: RXF 393 renal
[6] = test system: SF-268 CNS
[7] = test system: SF-295 CNS
[8] = test system: SF-539 CNS
[9] = test system: UACC-257 melanoma
[10] = test system: M14 melanoma
[11] = test system: HCT-15 colon
[12] = test system: HT29 colon
[13] = test system: SNB-75 CNS
[14] = test system: SNB-19 CNS
[15] = test system: U251 CNS
[16] = test system: PC-3 prostate
[17] = test system: SK-MEL-5 melanoma
[18] = test system: UACC-62 melanoma
[19] = test system: LOX IMVI melanoma
[20] = test system: SK-MEL-28 melanoma

Structure (SMILES) | growth [1] | growth [2] | growth [3] | growth [4] | growth [5] | growth [6] | growth [7] | growth [8] | growth [9] | growth [10] | growth [11] | growth [12] | growth [13] | growth [14] | growth [15] | growth [16] | growth [17] | growth [18] | growth [19] | growth [20]
CC(C)C(NC(=O)C1(NC(=O)OCc2ccccc2)CCCC1)C(=O)O (stereo not given) | 118% | 91.7% | 111% | 105% | 134% | 111% | 112% | 111% | 89.2% | 102% | 112% | 105% | 92.3% | 103% | 86.7% | 102% | 102% | 106% | 90.2% | 107%
Fc1c[c-]c(-c2ccccn2)c(F)c1.[CH3-].[Pt+2].c1ccc(P(C[PH+](c2ccccc2)c2ccccc2)c2ccccc2)cc1 | 5.54% (active) | 4.93% (active) | -83.2% (active) | -59% (active) | -82.3% (active) | 16.9% | 6.1% (active) | -86.3% (active) | -4.95% (active) | -20% (active) | -51.4% (active) | 1.16% (active) | -14.1% (active) | -54.8% (active) | -71.7% (active) | -33.2% (active) | -97.1% (active) | -18.7% (active) | -92.9% (active) | -51.2% (active)
CC/C=C\C[C@H](O)C/C=C1/C(=O)C=C[C@@H]1C/C=C\CCCCO | 28.3% | 6.44% (active) | 34.7% | 8.29% (active) | 56.1% | 78.3% | 10.6% | 14.5% | 34% | 16.4% | 2.31% (active) | -39% (active) | 76.1% | 55.8% | -33% (active) | 0.486% (active) | 10.5% | -23.3% (active) | -68.9% (active) | 16.7%
Cc1ccc(CCC(=O)Nc2ncc(Cc3cc(Cl)ccc3Cl)s2)o1 | 13.8% | 9.78% (active) | 41.5% | 12.4% | -8.55% (active) | 57.6% | 7.41% (active) | -16.4% (active) | 66.9% | 6.18% (active) | 12.5% | 4.92% (active) | -1.75% (active) | 21.7% | 18% | 23.6% | 7.9% (active) | 21.2% | 13.3% | 55.7%
C=C1C(=O)O[C@H]2[C@H]1CC/C(COC(=O)C(=O)c1cn(C)c3ccc(OC)cc13)=C\CC[C@@]1(C)O[C@@H]21 | -79% (active) | 2.97% (active) | -74.8% (active) | -58.4% (active) | -94.8% (active) | -40.6% (active) | 10.2% | -66.9% (active) | -72.1% (active) | -77.3% (active) | -53.1% (active) | -52.7% (active) | -76.7% (active) | -13.8% (active) | -92.5% (active) | -59.2% (active) | -100% (active) | -84.8% (active) | -88.5% (active) | -65.3% (active)
COc1cccc(-c2nc3sccn3c2-c2ccnc(NCCNS(=O)(=O)c3cccc(Cl)c3)c2)c1 | 44.1% | 25.3% | 63.2% | 68.3% | 47.5% | 42.7% | 33.8% | 72.6% | 58% | 48.4% | 37.8% | 45.7% | 36.6% | 65% | 58.8% | 20.2% | 20.2% | 12.1% | 46.7% | 68.4%
COC(=O)[C@]12CC[C@@H](C)[C@H](C)[C@@H]1C1=CC[C@@H]3[C@@]4(C)C(C=O)=C[C@@](C)(COC(=O)c5ccco5)C4=CC[C@@]3(C)[C@]1(C)CC2 | 10.7% | 11.1% | -43.5% (active) | -8.21% (active) | -56.3% (active) | -10.9% (active) | 11.7% | -15.3% (active) | -34.6% (active) | -33.9% (active) | -31.9% (active) | -0.473% (active) | 20% | 36.5% | -4.29% (active) | 14.1% | -87.1% (active) | -11.1% (active) | -86.3% (active) | -45.5% (active)
C=C(C)[C@@H]1CC[C@]2(C(=O)NC3CCCCC3)CC[C@]3(C)[C@H](CC[C@@H]4[C@@]5(C)CCC(=O)C(C)(C)[C@@H]5CC[C@]43C)[C@@H]12 | 104% | 84.2% | 84.2% | 87.4% | 98.3% | 94.3% | 97.8% | 96.1% | 94.2% | 97.7% | 97.1% | 85.7% | 85.6% | 84.2% | 84.9% | 60.1% | 95.9% | 76.9% | 92.2% | 97.1%
CC(C)(C)n1cc(-c2ccnc(NCCCNS(=O)(=O)c3ccccc3)c2)c(-c2ccccc2)n1 | 83.7% | 21.2% | 82.7% | 72% | 62% | 93.1% | 63.2% | 66.4% | 77.9% | 67.1% | 26.5% | 24.7% | 65.1% | 89.4% | 64.3% | 35.6% | 53.2% | 61.8% | 50.9% | 97%
Cc1ccc2c(c1)Sc1c(ccc3ccccc13)N2 | 82.9% | 39.7% | 90.7% | 50.6% | 63.6% | 59.5% | 69.8% | 47.5% | 80.4% | 65.4% | 32.3% | 73.3% | 51.8% | 94.5% | 45.3% | 61% | 46% | 58.9% | 45.6% | 84.7%
CC(C)CC(NC(=O)CN(Cc1ccccc1)S(C)(=O)=O)C(=O)O (stereo not given) | 104% | 78% | 98.8% | 111% | 80.3% | 109% | 96.4% | 90.9% | 103% | 97% | 101% | 97.4% | 80% | 91.6% | 103% | 90.1% | 95% | 89.2% | 100% | 100%
CCN1CCN(c2cc(C)nc(NCc3cc(Nc4ccnc5cc(Cl)ccc45)ccc3F)n2)CC1 | 50.7% | 4.69% (active) | 107% | 26.4% | 58.5% | 58% | 31% | 55.7% | 69.2% | -64.3% (active) | 15.9% | -5.84% (active) | 79% | 68.3% | 59.8% | 57.6% | -85.5% (active) | 86.3% | 8.07% (active) | 93.3%
COCCN(C(=O)c1ccc(F)cc1F)c1c(N)n(Cc2ccccc2)c(=O)[nH]c1=O | 120% | 96.6% | 120% | 106% | 101% | 111% | 108% | 108% | 106% | 112% | 98.8% | 104% | 105% | 106% | 100% | 97.4% | 108% | 94.3% | 99.3% | 114%
C[n+]1cc2cc(C(N)=O)[nH]c3c(=N)c(Cl)c(N)c1c23 | 69.7% | 53% | 99.1% | 53.7% | 73.8% | 64.8% | 74.1% | 90.6% | 45.5% | 59.9% | 42.1% | 35.3% | 86.3% | 75.1% | 62.2% | 48.4% | 79.2% | 78% | 64.2% | 109%
Cn1c(=O)c2[nH]c(NN)nc2n(C)c1=O | 123% | 100% | 135% | 116% | 123% | 108% | 108% | 111% | 119% | 102% | 97.2% | 105% | 89.6% | 110% | 105% | 101% | 105% | 114% | 101% | 103%
CC(C)(C)C(CCc1ccc(Cl)cc1)N1CCN(C2CCCCC2)CC1 (stereo not given) | 25.3% | 9.18% (active) | 83.4% | 12.3% | 83.2% | 43.8% | 72.6% | 81.2% | 51.4% | 31.9% | 38.1% | 12.6% | 77.7% | 70.6% | 38.1% | 27.7% | 46.4% | 46.8% | -20.3% (active) | 83.1%
